# Measured values from the supplement of paper PMC10037445.
# The full ranking holds about 2,900 compounds; the median of “NF-kB SEAP reporter activity, fold change vs agonist alone” is about 0.99, and the highest 2% start at about 2.6. The entries come from a sample that favours the highest values as a whole.
# How the values were obtained:
# RAW-Dual [1] = assay: NF-kB SEAP reporter activity, fold change vs agonist alone; cytotoxicity flag (confluency mask): cytotoxic (confluency <70% of control); higher = enhanced NF-kB activity
# Outline: (§1)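 Cytotoxic wells were those whose IncuCyte confluency was below 70% of agonist controls in both mask sets. The cells were RAW-Dual macrophages at 50,000 cells/well in DMEM on 384-well plates, dosed with 50 nL of library stock by pin tool, stimulated with a PRR agonist 1 h later, and kept at 37 °C, 5% CO2 for 20 hours. IRF and NF-κB reporter activity, as fold change over agonist-alone wells, came from supernatant read by QuantiLuc luminescence and QuantiBlue absorbance, respectively.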
# RAW-Dual [2] = assay: NF-kB SEAP reporter activity, fold change vs agonist alone; higher = enhanced NF-kB activity; conditions: cytotoxicity flag (confluency mask): not cytotoxic
# Outline: as §1
# RAW-Dual [3] = assay: NF-kB SEAP reporter activity, fold change vs agonist alone; cytotoxicity flag (confluency mask): not cytotoxic; higher = enhanced NF-kB activity
# Outline: as §1
# [4] = agonist: ODN 1826 (TLR9) 0.5 ug/mL
# [5] = agonist: Pam2CSK4 (TLR2/6) 0.1 ug/mL
# [6] = agonist: Pam3CSK4 (TLR2/1) 0.1 ug/mL
# [7] = library stock concentration (final ~1000-fold dilution): 10 mM, agonist: Imiquimod (TLR7) […]
# [8] = library stock concentration (final ~1000-fold dilution): 10 mM, agonist: MPLA (TLR4) […]
structure (smiles),measurement,setting,value
COc1ccc(C=Cc2cc(OC)c(OC)c(OC)c2)cc1OP(=O)(O)O (library stock concentration (final ~1000-fold dilution): 10 mM water),NF-kB SEAP reporter activity,RAW-Dual [1]; agonist: LPS (TLR4) 0.1 ug/mL,5.99
same,NF-kB SEAP reporter activity,RAW-Dual [1]; [4],2.48
same,NF-kB SEAP reporter activity,RAW-Dual [1]; [5],2.34
same,NF-kB SEAP reporter activity,RAW-Dual [1]; [6],2.65
CCC(C)C(NC(=O)C(CCCCN)NC(=O)C(CCC(=O)O)NN)C(=O)NC(CCC(N)=O)C(=O)NC(C)C(=O)NC(CCCCN)C(=O)N1CCCC1C(=O)NC(C)C(=O)C(=O)C(CC(C)C)NC(=O)C(CCC(N)=O)NC(=O)C(NC(=O)C(NC(=O)C(CCCNC(=N)N)NC(=O)C(Cc1ccccc1)NC(=O)C(CCCCNNC(Cc1ccccc1)C(=O)NC(CO)C(=O)NC(CCC(=O)O)C(=O)NC(CO)C(=O)NC(C(=O)NC(CC(N)=O)C(=O)NC(C=O)CO)C(C)O)NC(=O)C(Cc1ccccc1)NC(=O)C(CO)NC(=O)C(CCC(=O)O)NC(=O)C(CO)NC(=O)C(NC(=O)C(CC(N)=O)NC(=O)C(N)CO)C(C)O)C(C)C)C(C)O (centres undefined),NF-kB SEAP reporter activity,"RAW-Dual [2]; library stock concentration (final ~1000-fold dilution): 10 mM water, agonist: Imiquimod (TLR7) […]",0.927
same,NF-kB SEAP reporter activity,"RAW-Dual [2]; library stock concentration (final ~1000-fold dilution): 10 mM water, agonist: MPLA (TLR4) […]",1.03
CCC(C)C(NC(=O)C(CCCCN)NC(=O)C(CCC(=O)O)NN)C(=O)NC(CCC(N)=O)C(=O)NC(C)C(=O)NC(CCCCN)C(=O)N1CCCC1C(=O)NC(C)C(=O)C(=O)C(CC(C)C)NC(=O)C(CCC(N)=O)NC(=O)C(NC(=O)C(NC(=O)C(CCCNC(=N)N)NC(=O)C(Cc1ccccc1)NC(=O)C(CCCCNNC(Cc1ccccc1)C(=O)NC(CO)C(=O)NC(CCC(=O)O)C(=O)NC(CO)C(=O)NC(C(=O)NC(CC(N)=O)C(=O)NC(C=O)CO)C(C)O)NC(=O)C(Cc1ccccc1)NC(=O)C(CO)NC(=O)C(CCC(=O)O)NC(=O)C(CO)NC(=O)C(NC(=O)C(CC(N)=O)NC(=O)C(N)CO)C(C)O)C(C)C)C(C)O (centres undefined) (library stock concentration (final ~1000-fold dilution): 10 mM water),NF-kB SEAP reporter activity,RAW-Dual [3]; agonist: LPS (TLR4) 0.1 ug/mL,1.1
same,NF-kB SEAP reporter activity,RAW-Dual [3]; [4],1.16
same,NF-kB SEAP reporter activity,RAW-Dual [3]; [5],1.13
same,NF-kB SEAP reporter activity,RAW-Dual [3]; [6],1.74
O=c1cc(-c2ccc(O)cc2)oc2c(C3OC(CO)C(O)C(O)C3O)c(O)cc(O)c12 (centres undefined) (library stock concentration (final ~1000-fold dilution): 10 mM),NF-kB SEAP reporter activity,RAW-Dual [3]; agonist: LPS (TLR4) 0.1 ug/mL,0.978
same,NF-kB SEAP reporter activity,RAW-Dual [3]; [4],0.919
same,NF-kB SEAP reporter activity,RAW-Dual [3]; [5],1
same,NF-kB SEAP reporter activity,RAW-Dual [3]; [6],1.31
O=c1cc(-c2ccc(O)cc2)oc2c(C3OC(CO)C(O)C(O)C3O)c(O)cc(O)c12 (centres undefined),NF-kB SEAP reporter activity,RAW-Dual [2]; [7],0.887
same,NF-kB SEAP reporter activity,RAW-Dual [2]; [8],0.994
N#Cc1cc(N2CCC(C(=O)N3N=CCC3c3cc(F)cc(F)c3)CC2)ncn1 (centres undefined),NF-kB SEAP reporter activity,RAW-Dual [2]; [7],1.09
same,NF-kB SEAP reporter activity,RAW-Dual [2]; [8],1.26
N#Cc1cc(N2CCC(C(=O)N3N=CCC3c3cc(F)cc(F)c3)CC2)ncn1 (centres undefined) (library stock concentration (final ~1000-fold dilution): 10 mM),NF-kB SEAP reporter activity,RAW-Dual [3]; agonist: LPS (TLR4) 0.1 ug/mL,1.25
same,NF-kB SEAP reporter activity,RAW-Dual [3]; [4],1.05
same,NF-kB SEAP reporter activity,RAW-Dual [3]; [5],0.796
same,NF-kB SEAP reporter activity,RAW-Dual [3]; [6],0.84
Cn1cc(-c2[nH]c3cc(NC(=O)C(N)C4CCCCC4)cc4c3c2C=NNC4=O)cn1 (centres undefined),NF-kB SEAP reporter activity,RAW-Dual [2]; [7],2.17
same,NF-kB SEAP reporter activity,RAW-Dual [2]; [8],2.16
Cn1cc(-c2[nH]c3cc(NC(=O)C(N)C4CCCCC4)cc4c3c2C=NNC4=O)cn1 (centres undefined) (library stock concentration (final ~1000-fold dilution): 10 mM),NF-kB SEAP reporter activity,RAW-Dual [3]; agonist: LPS (TLR4) 0.1 ug/mL,3.51
same,NF-kB SEAP reporter activity,RAW-Dual [3]; [4],2.74
same,NF-kB SEAP reporter activity,RAW-Dual [3]; [5],1.6
same,NF-kB SEAP reporter activity,RAW-Dual [3]; [6],1.8
CC(C)C(NC(=O)C(CC(=O)O)NC(=O)C(CCCCN)NC(=O)C(N)CCCNC(=N)N)C(=O)NC(Cc1ccc(O)cc1)C(=O)O (centres undefined) (library stock concentration (final ~1000-fold dilution): 10 mM),NF-kB SEAP reporter activity,RAW-Dual [3]; agonist: LPS (TLR4) 0.1 ug/mL,1.27
same,NF-kB SEAP reporter activity,RAW-Dual [3]; [4],1.1
same,NF-kB SEAP reporter activity,RAW-Dual [3]; [5],1.19
same,NF-kB SEAP reporter activity,RAW-Dual [3]; [6],1.17
CC(C)C(NC(=O)C(CC(=O)O)NC(=O)C(CCCCN)NC(=O)C(N)CCCNC(=N)N)C(=O)NC(Cc1ccc(O)cc1)C(=O)O (centres undefined),NF-kB SEAP reporter activity,RAW-Dual [2]; [7],1.14
same,NF-kB SEAP reporter activity,RAW-Dual [2]; [8],0.967
